About 2,000 (36%) of roughly 5,500 compounds were called active. About 18% were inconclusive and are not listed. The list shows a part of the results. A number with no mark means an inactive call. Cut-off read from the data, not from the text of the source: active = normalized growth mostly below about 0.91 (no sharp cut-off); inconclusive = no clear call, values can overlap the other calls; inactive = mostly above about 0.92.
Test: chemical genetic growth profiling, strain panel (AID 1159580);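 note: tested at 20 µM; growth read once vehicle control cultures reached saturation at 30 °C; 1 = growth at the plate median or of vehicle wells; lower values mean less growth of the strain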
Conditions: S. cerevisiae deletion strains, growth OD

In the case of `O=C(OC1Cc2c(O)cc(O)cc2OC1c1cc(O)c(O)c(O)c1-c1c(C2Oc3cc(O)cc(O)c3CC2OC(=O)c2cc(O)c(O)c(O)c2)cc(O)c(O)c1O)c1cc(O)c(O)c(O)c1` (centres undefined), the normalized growth (locus YAL021C, strain ccr4, hits give low values) is reported as 0.833 (active), the normalized growth (locus YAL026C, strain drs2, hits give low values) is reported as 0.982 and the normalized growth (locus YAL030W, strain snc1, hits give low values) is reported as 0.998. For the same compound, the normalized growth (locus YBL061C, strain skt5, hits give low values) was 0.982, the normalized growth (locus YBR009C, strain hhf1, hits give low values) was 0.995 and the normalized growth (locus YBR021W, strain FUR4, hits give low values) was 0.988. It also gave a normalized growth (locus YBR023C, strain chs3, hits give low values) of 0.941, a normalized growth (locus YBR171W, strain sec66, hits give low values) of 1.01 and a normalized growth (locus YBR229C, strain ROT2, hits give low values) of 1. For the same compound, the normalized growth (locus YBR231C, strain swc5, hits give low values) was 0.929, the normalized growth (locus YBR279W, strain paf1, hits give low values) was 0.989 and the normalized growth (locus YCL011C, strain gbp2, hits give low values) was 1.01. It also gave a normalized growth (locus YCL016C, strain dcc1, hits give low values) of 1.01, a normalized growth (locus YCL029C, strain bik1, hits give low values) of 0.981 and a normalized growth (locus YCL061C, strain MRC1, hits give low values) of 1.01. It also gave a normalized growth (locus YCL069W, strain vba3, hits give low values) of 1.02, a normalized growth (locus YCR088W, strain abp1, hits give low values) of 1.02 and a normalized growth (locus YDL005C, strain med2, hits give low values) of 1.02. The normalized growth (locus YDL035C, strain GPR1, hits give low values) was 1.04, the normalized growth (locus YDL040C, strain nat1, hits give low values) was 1.03 and the normalized growth (locus YDL074C, strain BRE1, hits give low values) was 0.969. It also gave a normalized growth (locus YDL101C, strain DUN1, hits give low values) of 1, a normalized growth (locus YDL185W, strain tfp1, hits give low values) of 0.988 and a normalized growth (locus YDL192W, strain arf1, hits give low values) of 0.985. The normalized growth (locus YDR001C, strain nth1, hits give low values) was 1.02, the normalized growth (locus YDR069C, strain doa4, hits give low values) was 0.797 (active) and the normalized growth (locus YDR101C, strain arx1, hits give low values) was 0.998. The normalized growth (locus YDR137W, strain rgp1, hits give low values) was 0.833 (active), the normalized growth (locus YDR150W, strain NUM1, hits give low values) was 1 and the normalized growth (locus YDR159W, strain sac3, hits give low values) was 1.11. The normalized growth (locus YDR162C, strain NBP2, hits give low values) was 1.02, the normalized growth (locus YDR195W, strain ref2) was 1.07 and the normalized growth (locus YDR297W, strain sur2, hits give low values) was 0.992. The normalized growth (locus YDR318W, strain mcm21, hits give low values) was 0.995, the normalized growth (locus YDR334W, strain swr1, hits give low values) was 0.977 and the normalized growth (locus YDR335W, strain msn5, hits give low values) was 1. It also gave a normalized growth (locus YDR388W, hits give low values) of 0.99, a normalized growth (locus YDR392W, strain spt3, hits give low values) of 1.02 and a normalized growth (locus YDR502C, strain sam2, hits give low values) of 0.985. For the same compound, the normalized growth (locus YEL003W, strain gim4, hits give low values) was 0.989, the normalized growth (locus YEL037C, strain rad23, hits give low values) was 0.993 and the normalized growth (locus YEL061C, strain CIN8 (second series), hits give low values) was 1.01. The normalized growth (locus YEL061C, strain CIN8, hits give low values) was 1.01, the normalized growth (locus YER015W, strain faa2, hits give low values) was 0.926 (active) and the normalized growth (locus YER016W, strain bim1, hits give low values) was 1.01. The normalized growth (locus YER110C, hits give low values) was 0.994, the normalized growth (locus YER111C, strain swi4, hits give low values) was 0.973 and the normalized growth (locus YER155C, strain BEM2 (second series), hits give low values) was 0.994. It also gave a normalized growth (locus YER155C, strain BEM2, hits give low values) of 0.977, a normalized growth (locus YER167W, strain BCK2, hits give low values) of 1 and a normalized growth (locus YFR010W, strain ubp6, hits give low values) of 0.934. For the same compound, the normalized growth (locus YGL078C, strain dbp3, hits give low values) was 0.987, the normalized growth (locus YGL086W, strain mad1, hits give low values) was 1 and the normalized growth (locus YGL167C, strain pmr1, hits give low values) was 1. It also gave a normalized growth (locus YGL173C, strain kem1, hits give low values) of 0.981, a normalized growth (locus YGL227W, strain vid30, hits give low values) of 1.05 and a normalized growth (locus YGL240W, strain doc1, hits give low values) of 1.04. For the same compound, the normalized growth (locus YGL248W, strain PDE1, hits give low values) was 1, the normalized growth (locus YGL253W, strain hxk2, hits give low values) was 0.994 and the normalized growth (locus YGR078C, strain PAC10, hits give low values) was 0.983. The normalized growth (locus YGR135W, strain pre9, hits give low values) was 0.989, the normalized growth (locus YGR252W, strain gcn5, hits give low values) was 1.01 and the normalized growth (locus YHR013C, strain ard1, hits give low values) was 0.852. For the same compound, the normalized growth (locus YHR027C, strain rpn1, hits give low values) was 0.849 (active), the normalized growth (locus YHR030C, strain SLT2, hits give low values) was 0.998 and the normalized growth (locus YHR079C, strain IRE1 (second series), hits give low values) was 0.987. It also gave a normalized growth (locus YHR094C, strain hxt1, hits give low values) of 0.989, a normalized growth (locus YHR129C, strain ARP1, hits give low values) of 0.983 and a normalized growth (locus YHR142W, strain chs7, hits give low values) of 0.95. The normalized growth (locus YHR200W, strain rpn10, hits give low values) was 1, the normalized growth (locus YIL066C, strain RNR3, hits give low values) was 1.03 and the normalized growth (locus YIL073C, strain SPO22, hits give low values) was 1.1. For the same compound, the normalized growth (locus YIL125W, strain kgd1, hits give low values) was 0.973, the normalized growth (locus YIR030C, strain dcg1, hits give low values) was 0.995 and the normalized growth (locus YJL092W, strain hpr5, hits give low values) was 1.03. The normalized growth (locus YJL095W, strain BCK1 (second series), hits give low values) was 0.987, the normalized growth (locus YJL095W, strain BCK1, hits give low values) was 0.976 and the normalized growth (locus YJL115W, strain asf1, hits give low values) was 1.02. For the same compound, the normalized growth (locus YJL129C, strain trk1, hits give low values) was 1.04, the normalized growth (locus YJL134W, strain LCB3, hits give low values) was 1.02 and the normalized growth (locus YJL154C, strain vps35, hits give low values) was 1.01. It also gave a normalized growth (locus YJL164C, strain tpk1, hits give low values) of 0.937, a normalized growth (locus YJL166W, strain qcr8, hits give low values) of 0.989 and a normalized growth (locus YJL168C, strain set2, hits give low values) of 0.981.

— PubChem BioAssay AID1159580 (chemical genetic matrix, 2015)
